In PubChem BioAssay (Tox21):
Records with an inconclusive call do not appear. A number with no mark means an inactive call. Activity calls are given as the source filed them. Unless noted, the call rests on the fitted dose curve; in most records, active means well fitted curve in the direction sought with a large enough effect in the repeat runs; inconclusive means weak or mixed curves; inactive means no such curve, though single readings can be large; an effect the other way counts as inactive or inconclusive.

Test system: not listed separately
Test: qHTS assay to identify small molecule antagonists of the estrogen receptor alpha (ER-alpha) signaling pathway using the BG1 cell line (AID 743080; calls by dose curve;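 further: BG1 cells stimulated with 17beta-estradiol alongside compound; nearly all actives have a fitted effect of over 25% in size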)
Details: BG1Luc4E2 ERE-luciferase antagonist mode, luminescence; series mostly up to 70.3 µM; activity change, negative = inhibition: at the top concentration
Summary of the method: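 Readout is ONE-Glo luminescence, taken 30 min at room temperature after reagent addition, preceded by a CellTiter-Fluor viability read; BG1-Luc-4E2 cells had received compound and 17beta-estradiol for 21.5 h at 37 C.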
On the % scale 0 is the no-effect control and ±100 the full control effect.

| SMILES | activity change, negative = inhibition |
| --- | --- |
| C=C(C)C(=O)OCCCCCCCCCCCCCCCCCC | 15.1% [at 32.5 µM] |
| CCO[Si](CCCN=C=O)(OCC)OCC | 2.07% |
| OCc1ccccn1 | -3.1% |
| NC(=O)CCCCC1CCSS1 (stereo unspecified) | -11.6% |
| CCOC(=O)Cn1c(=O)sc2cccc(Cl)c21 | 0.456% |
| COC(=O)CCCC(=O)O | 3.92% |
| CCn1cc(C(=O)O)c(=O)c2cc(F)c(N3CCN(C)CC3)cc21 | -14.5% |
| O=S(=O)(O)c1ccccc1O | -2.41% |

Test system: not listed separately
Test: qHTS assay to identify small molecule antagonists of the estrogen receptor alpha (ER-alpha) signaling pathway using the BG1 cell line - cell viability counter screen (AID 743081);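 further: compound given together with 17beta-estradiol as the ER stimulus; nearly all actives have a fitted effect of over 45% in size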
Details: BG1Luc4E2 viability, CellTiter-Fluor, 22 h; series mostly up to 70.3 µM; activity change, negative = cytotoxicity: at the top concentration

| SMILES | activity change, negative = cytotoxicity | outcome |
| --- | --- | --- |
| CC1=CC(C)C(C=O)C(C)C1 (stereo unspecified) | -2.17% |  |
| Cc1cc(C)c(NC(=O)CN(CC(=O)O)CC(=O)O)c(C)c1Br | -0.0419% |  |
| OC/C=C/c1ccccc1 |  | inactive |
| C#CC(O)C(CC)CCCC (stereo unspecified) | 2.12% |  |
| C=C(C)C(=O)OCCCCCCCCCCCCCCCCCC | -9.15% [at 32.5 µM] |  |
| C=CCOc1nc(OCC=C)nc(OCC=C)n1 | 4.48% |  |
| CCCCCN(CCCCC)C(=O)C(CCC(=O)O)NC(=O)c1ccc(Cl)c(Cl)c1 (stereo unspecified) | 6.03% |  |
| OCCCCCCO | 10.7% [at 95 µM] |  |
| NS(=O)(=O)c1cc2c(cc1C(F)(F)F)NC(Cc1ccccc1)NS2(=O)=O (stereo unspecified) | 1.73% [at 32.5 µM] |  |
| CCO[Si](CCCN=C=O)(OCC)OCC | 10.3% |  |
| CC(C=O)Cc1ccc(C(C)C)cc1 (stereo unspecified) | -0.287% |  |
| CC1=CC(=O)CCC1 | 4.59% |  |
| O=C(O)/C=C/c1ccc(/C=C/C(=O)O)cc1 | 0.579% |  |
| CCCOCC(C)OCC(C)O (stereo unspecified) | -9.12% [at 95 µM] |  |
| OC[C@H]1O[C@@H]2O[C@H]3[C@H](O)[C@@H](O)[C@@H](O[C@H]4[C@H](O)[C@@H](O)[C@@H](O[C@H]5[C@H](O)[C@@H](O)[C@@H](O[C@H]6[C@H](O)[C@@H](O)[C@@H](O[C@H]7[C@H](O)[C@@H](O)[C@@H](O[C@H]8[C@H](O)[C@@H](O)[C@@H](O[C@H]9[C@H](O)[C@@H](O)[C@@H](O[C@H]1[C@H](O)[C@H]2O)O[C@@H]9CO)O[C@@H]8CO)O[C@@H]7CO)O[C@@H]6CO)O[C@@H]5CO)O[C@@H]4CO)O[C@@H]3CO | -5.04% [at 32.5 µM] |  |
| OCc1ccccn1 | -1.54% |  |
| NC(=O)CCCCC1CCSS1 (stereo unspecified) | -4.23% |  |
| CSc1ccc(C=O)cc1 | -3.85% |  |

| SMILES | activity change, negative = cytotoxicity | outcome |
| --- | --- | --- |
| CCCc1ccccc1O | -1.73% |  |
| CCOC(=O)Cn1c(=O)sc2cccc(Cl)c21 | 0.258% |  |
| COC(=O)CCCC(=O)O | 0.502% |  |
| C/C=C1\C(=O)C[C@H]2[C@@H]3CCC4=CC(=O)CC[C@]4(C)[C@H]3CC[C@]12C | 1.38% |  |
| FC(F)(F)C(F)(F)C(F)(F)C(F)(F)C(F)(F)C(F)(F)C(F)(F)C(F)(F)C(F)(F)C(F)(F)F | 7.45% [at 8.47 µM] |  |
| C=CC(=O)OCCCCCC | -3.06% |  |
| COc1cc(CCC(C)=O)ccc1O | 7.9% |  |
| CCn1cc(C(=O)O)c(=O)c2cc(F)c(N3CCN(C)CC3)cc21 | -0.582% |  |
| O=S(=O)(O)c1ccccc1O | 5.1% |  |
| C#CC(O)CCCCC (stereo unspecified) | 6.47% [at 95 µM] |  |
| C=CC(=O)N1CCOCC1 | 6.13% |  |
| OCC(O)[C@@H](O)[C@H](O)[C@H](O)CO[C@H]1O[C@H](CO)[C@@H](O)[C@H](O)[C@H]1O (stereo partly specified) | 1.12% |  |
| CCCCCCCCC=O | 5.53% |  |
| CC(CCO)CCCC(C)(C)O (stereo unspecified) | -3.27% |  |
| C[C@H]1O[C@@H](n2cc(F)c(=O)[nH]c2=O)[C@H](O)[C@@H]1O | -1.2% |  |
| CCCCCCCCCCC1CO1 (stereo unspecified) | -2.7% |  |
| N[C@@H](CS)C(=O)O | 0.528% [at 95 µM] |  |
| C=C(C)C(=O)NCCC[N+](C)(C)C | 6.48% |  |

Target: Aromatase (Homo sapiens) (UniProt P11511)
Test: qHTS assay to identify aromatase inhibitors (AID 743083); further: nearly all actives have a fitted effect of over 55% in size
Details: MCF-7 aro ERE, testosterone-driven ERE luciferase, 24 h; series mostly up to 70.3 µM; activity, negative = inhibition: at the top concentration

Chain of Aromatase (Homo sapiens) (P11511 whole entry, looked up): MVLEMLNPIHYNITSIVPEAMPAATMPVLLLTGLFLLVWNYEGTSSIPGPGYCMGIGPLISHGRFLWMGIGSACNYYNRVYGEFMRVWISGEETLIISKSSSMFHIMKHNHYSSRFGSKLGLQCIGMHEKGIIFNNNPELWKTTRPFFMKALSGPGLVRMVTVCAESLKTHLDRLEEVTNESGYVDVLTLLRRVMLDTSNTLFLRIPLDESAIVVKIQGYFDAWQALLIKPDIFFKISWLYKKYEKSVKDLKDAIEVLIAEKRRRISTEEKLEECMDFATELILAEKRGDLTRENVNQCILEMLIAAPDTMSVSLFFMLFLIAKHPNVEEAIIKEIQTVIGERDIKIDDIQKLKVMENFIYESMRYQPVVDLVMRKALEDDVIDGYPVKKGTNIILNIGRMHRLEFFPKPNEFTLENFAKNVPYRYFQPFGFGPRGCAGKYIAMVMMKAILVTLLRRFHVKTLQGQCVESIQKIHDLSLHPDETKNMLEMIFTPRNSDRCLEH

| SMILES | activity, negative = inhibition | Potency |
| --- | --- | --- |
| CC1=CC(C)C(C=O)C(C)C1 (stereo unspecified) | 10.7% |  |
| Cc1cc(C)c(NC(=O)CN(CC(=O)O)CC(=O)O)c(C)c1Br | -2.89% |  |
| OC/C=C/c1ccccc1 |  | inactive |
| C#CC(O)C(CC)CCCC (stereo unspecified) | 11.5% |  |
| C=C(C)C(=O)OCCCCCCCCCCCCCCCCCC | 21.9% [at 32.5 µM] |  |
| C=CCOc1nc(OCC=C)nc(OCC=C)n1 | -18.1% |  |
| CCCCCN(CCCCC)C(=O)C(CCC(=O)O)NC(=O)c1ccc(Cl)c(Cl)c1 (stereo unspecified) | 2.08% |  |
| OCCCCCCO | 3.73% [at 95 µM] |  |
| NS(=O)(=O)c1cc2c(cc1C(F)(F)F)NC(Cc1ccccc1)NS2(=O)=O (stereo unspecified) | -3.94% [at 32.5 µM] |  |
| CCO[Si](CCCN=C=O)(OCC)OCC | -0.318% |  |
| CC(C=O)Cc1ccc(C(C)C)cc1 (stereo unspecified) | -0.824% |  |
| CC1=CC(=O)CCC1 | 0.011% |  |
| O=C(O)/C=C/c1ccc(/C=C/C(=O)O)cc1 | 1.53% |  |
| CCCOCC(C)OCC(C)O (stereo unspecified) | -4.16% [at 95 µM] |  |
| OC[C@H]1O[C@@H]2O[C@H]3[C@H](O)[C@@H](O)[C@@H](O[C@H]4[C@H](O)[C@@H](O)[C@@H](O[C@H]5[C@H](O)[C@@H](O)[C@@H](O[C@H]6[C@H](O)[C@@H](O)[C@@H](O[C@H]7[C@H](O)[C@@H](O)[C@@H](O[C@H]8[C@H](O)[C@@H](O)[C@@H](O[C@H]9[C@H](O)[C@@H](O)[C@@H](O[C@H]1[C@H](O)[C@H]2O)O[C@@H]9CO)O[C@@H]8CO)O[C@@H]7CO)O[C@@H]6CO)O[C@@H]5CO)O[C@@H]4CO)O[C@@H]3CO | 0.803% [at 32.5 µM] |  |
| OCc1ccccn1 | 0.0662% |  |
| NC(=O)CCCCC1CCSS1 (stereo unspecified) | -5.43% |  |
| CSc1ccc(C=O)cc1 | 10% |  |
| CCCc1ccccc1O | 4.78% |  |

| SMILES | activity, negative = inhibition | Potency |
| --- | --- | --- |
| CCCC(=O)O[C@]1(C(=O)CCl)[C@@H](C)C[C@H]2[C@@H]3CCC4=CC(=O)C=C[C@]4(C)[C@@]3(F)C(=O)C[C@@]21C | -41.1% |  |
| CCOC(=O)Cn1c(=O)sc2cccc(Cl)c21 | -19.7% |  |
| COC(=O)CCCC(=O)O | 22.6% |  |
| C/C=C1\C(=O)C[C@H]2[C@@H]3CCC4=CC(=O)CC[C@]4(C)[C@H]3CC[C@]12C | 21.7% |  |
| FC(F)(F)C(F)(F)C(F)(F)C(F)(F)C(F)(F)C(F)(F)C(F)(F)C(F)(F)C(F)(F)C(F)(F)F | 1.74% [at 8.47 µM] |  |
| C=CC(=O)OCCCCCC | 9.13% |  |
| COc1cc(CCC(C)=O)ccc1O | 10.6% |  |
| CCn1cc(C(=O)O)c(=O)c2cc(F)c(N3CCN(C)CC3)cc21 | 16.6% |  |
| O=S(=O)(O)c1ccccc1O | -1.21% |  |
| C#CC(O)CCCCC (stereo unspecified) | 19.1% [at 95 µM] |  |
| Cc1c(C)n(CCN(C)C)c2ccc(C(=O)OCCN(C)C)cc12 | 37.4% |  |
| C=CC(=O)N1CCOCC1 | 0.7% |  |
| OCC(O)[C@@H](O)[C@H](O)[C@H](O)CO[C@H]1O[C@H](CO)[C@@H](O)[C@H](O)[C@H]1O (stereo partly specified) | -3.53% |  |
| CC(CCO)CCCC(C)(C)O (stereo unspecified) | -20.8% |  |
| C[C@H]1O[C@@H](n2cc(F)c(=O)[nH]c2=O)[C@H](O)[C@@H]1O | -2.99% |  |
| CCCCCCCCCCC1CO1 (stereo unspecified) | 10.3% |  |
| N[C@@H](CS)C(=O)O | 4.53% [at 95 µM] |  |
| C=C(C)C(=O)NCCC[N+](C)(C)C | -0.782% |  |
